Only some compounds are listed: those with a hit (about 2.4% of all), similar ones and a draw of the others.
POLK inh: blocks human DNA polymerase kappa activity. Q9UBT6. 400,000 tested, 0.53% active. purified Pol kappa, fluorescent DNA synthesis assay, 10 min. Potency, µM (series often up to 107 µM), inactives show at the highest dose activity, negative = inhibition, hits mostly inhibitors; further: on the % scale 0 is the no-effect control and ±100 the full control effect
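Kinetic fluorescence screen: compound preincubated 15 min RT with 10 nM enzyme; 50 nM substrate (final) initiates; reads at 0/10 min.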
FEN1 inh: inhibitors of human flap endonuclease 1; 390,000 tested, 0.35% active; Recombinant FEN1 flap cleavage, fluorescence, 15 min; Potency, µM (titrated, usually from 114 µM), inactives show at the highest dose activity change, negative = inhibition, most hits filed as inhibitors; P39748; further: on the % scale 0 is the no-effect control and ±100 the full control effect; nearly all actives have a fitted effect of over 65% in size
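Quantitative HTS format: each compound was titrated, incubated with 10 nM nuclease for 15 min at room temperature, then challenged with flap substrate at 50 nM final. Signal change over 15 min gave concentration–effect curves.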
POLH inh: blocks human DNA polymerase eta activity; AID 588591; Potency, µM (doses to about 114 µM), without a hit: at the highest dose activity change, negative = inhibition, actives largely listed as inhibitors; 390,000 tested, 1.2% active; recombinant Pol eta, fluorescent DNA replication assay; Q9Y253; further: on the % scale 0 is the no-effect control and ±100 the full control effect
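Pol eta at 10 nM preincubated with compounds 15 min at room temperature; reaction started with fluorescent substrate (50 nM final) and read kinetically at 0 and 10 min.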
Pol beta inh: blocks human DNA polymerase beta activity; P06746; 340,000 tested, 1.3% active; Potency, µM (doses to about 114 µM), for the others: at the highest dose activity change, negative = inhibition, most hits filed as inhibitors; Pol beta primer extension/strand displacement, fluorescence kinetic; AID 485314; further: on the % scale 0 is the no-effect control and ±100 the full control effect
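Human Pol beta at 10 nM; strand-displacement substrate 50 nM final. Compound exposure 15 min at room temperature before start, reaction 10 min at room temperature.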
WRN helicase inh: WRN helicase (human) inhibition; Q14191; WRN helicase unwinding, fluorescent forked duplex, kinetic; Potency, µM (titrated, usually from 114 µM), for inactives: top-dose activity change, negative = inhibition, hits mostly inhibitors; 360,000 tested, 0.46% active; further: on the % scale 0 is the no-effect control and ±100 the full control effect; nearly all actives have a fitted effect of over 55% in size
Target sequence (Q14191 whole entry, looked up): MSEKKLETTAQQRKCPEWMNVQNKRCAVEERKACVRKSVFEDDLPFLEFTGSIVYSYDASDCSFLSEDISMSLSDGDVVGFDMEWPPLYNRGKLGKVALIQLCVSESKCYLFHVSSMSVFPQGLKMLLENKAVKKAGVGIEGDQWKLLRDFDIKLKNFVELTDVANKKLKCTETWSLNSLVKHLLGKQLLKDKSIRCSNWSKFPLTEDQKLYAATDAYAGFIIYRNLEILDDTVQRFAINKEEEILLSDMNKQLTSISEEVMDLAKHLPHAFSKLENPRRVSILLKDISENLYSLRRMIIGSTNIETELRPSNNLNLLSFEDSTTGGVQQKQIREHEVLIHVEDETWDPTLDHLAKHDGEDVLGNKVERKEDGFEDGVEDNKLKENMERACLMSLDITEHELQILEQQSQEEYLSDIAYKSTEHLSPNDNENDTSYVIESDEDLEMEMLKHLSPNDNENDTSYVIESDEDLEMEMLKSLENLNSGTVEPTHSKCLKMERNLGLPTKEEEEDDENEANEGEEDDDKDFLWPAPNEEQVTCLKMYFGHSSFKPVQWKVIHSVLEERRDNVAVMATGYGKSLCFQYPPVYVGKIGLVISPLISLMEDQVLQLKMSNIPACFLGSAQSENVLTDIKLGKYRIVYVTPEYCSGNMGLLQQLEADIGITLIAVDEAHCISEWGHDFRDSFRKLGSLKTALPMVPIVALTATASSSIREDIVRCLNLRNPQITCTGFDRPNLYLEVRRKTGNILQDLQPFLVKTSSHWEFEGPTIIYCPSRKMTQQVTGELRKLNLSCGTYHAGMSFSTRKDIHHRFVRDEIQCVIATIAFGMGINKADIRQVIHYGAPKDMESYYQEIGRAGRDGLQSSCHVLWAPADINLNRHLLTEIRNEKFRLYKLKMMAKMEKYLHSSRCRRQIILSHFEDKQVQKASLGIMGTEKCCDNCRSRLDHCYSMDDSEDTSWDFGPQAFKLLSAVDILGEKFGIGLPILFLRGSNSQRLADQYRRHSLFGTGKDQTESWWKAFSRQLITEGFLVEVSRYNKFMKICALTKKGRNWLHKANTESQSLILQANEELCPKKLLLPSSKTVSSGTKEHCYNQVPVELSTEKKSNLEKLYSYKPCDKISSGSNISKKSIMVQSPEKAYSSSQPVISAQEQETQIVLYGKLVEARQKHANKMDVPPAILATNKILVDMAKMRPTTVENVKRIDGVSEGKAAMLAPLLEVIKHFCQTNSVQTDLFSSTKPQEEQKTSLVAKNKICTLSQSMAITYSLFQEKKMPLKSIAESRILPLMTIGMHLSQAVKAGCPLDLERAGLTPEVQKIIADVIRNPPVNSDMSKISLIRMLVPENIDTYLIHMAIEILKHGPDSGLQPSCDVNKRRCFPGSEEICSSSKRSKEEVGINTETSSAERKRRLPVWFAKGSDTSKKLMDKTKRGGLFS
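Fluorescence dequenching readout, ex 525 nm/em 598 nm, kinetic mode: forked duplex DNA (100 nM final) with adjacent fluorophore and quencher unwound by WRN (20 nM final) with 2 mM ATP. Compound preincubation 15 min, room temperature.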
Pol iota inh: inhibitors of human DNA polymerase iota | Potency, µM (titrated, usually from 115 µM), for the others: at the highest dose activity, negative = inhibition, most hits filed as inhibitors | Q9UNA4 | Pol iota fluorescent replication assay, 10 min | 390,000 tested, 1% active
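Fluorescent replication assay read twice, at 0 min and 10 min after adding 50 nM (final) substrate. Enzyme (10 nM) and compounds were first incubated 15 min at room temperature; enzyme-free buffer wells were negative controls.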
Numbers without * were called inactive; ? = inconclusive; . = no result given; [ ] = dose if it differs, or a comment. The call rests on the fitted dose curve; in most records, active means well fitted curve in the direction sought with a large enough effect; inconclusive means small, poorly fitted or top-dose-only effect, or another doubt; inactive means no such curve, though single readings can be large; an effect the other way counts as inactive or inconclusive. Potency means the concentration at half of the fitted maximal effect.

SMILES	POLK inh	FEN1 inh	POLH inh	Pol beta inh	WRN helicase inh	Pol iota inh
Cc1nn(-c2ccccn2)c2c1C(=O)C(Br)CC2 (configuration not stated)	-3%	-5%	7%	10%	56µM*	133%
CC(=O)c1cccc(NC(=O)CSc2ccc(-c3ccccn3)nn2)c1	-10%	?	-1%	1%	-8%	20%
CCn1nnnc1Sc1nc(C)nc2scc(-c3ccccc3)c12	7%	-2%	.	.	.	-20%
COc1ccc(NC(=O)Nc2ccc([N+](=O)[O-])cc2)cn1	-40%	-18%	?	28µM*	?	?
Cc1ccc(C(=O)NCCN(C)C)c(C)c1	5%	7%	-11%	-22%	4%	3%
CC(=O)N1CCc2cc(S(=O)(=O)N3CCN(c4ccc(C)cc4)C(C)C3)ccc21 (configuration not stated)	-7%	-8%	2%	0%	.	-5%
CCOCCOc1cc(NCc2ccccc2)c2ncn(C(C)C)c2c1	-24%	?	-23%	.	4%[11.6 µM]	35µM*
Cc1oc2ccc(NS(=O)(=O)c3ccc(F)cc3)cc2c1C(=O)O	-1%	-1%	-12%	7%	0%	-9%
CC(C)(C)OC(=O)N1CCC(c2nnc(SCc3cccc(Cl)c3)o2)CC1	-1%	-11%	-20%	0%	.	-4%
N#Cc1cccc(-c2nc(NCc3cccnc3)c3ccccc3n2)c1	-5%[60.1 µM]	.	.	.	.	.
O=[N+]([O-])c1ccc(-c2nc(NCc3ccccc3)c3ccccc3n2)cc1	-16%	-2%	79µM*	1%	-9%[57.1 µM]	46%
CCOC(=O)N1CCC(NC(=O)c2cccc3c2C(=O)N(c2ccc(OC)cc2)C3)CC1	50µM*	-1%	18µM*	10µM*	-27%	?
CCOc1ccc(CCNC(=O)c2cc3c(s2)-c2ccccc2OC3)cc1OCC	-3%	-13%	-9%	32µM*	.	?
c1ccc(-c2ccc(-c3nc(-c4ccccn4)no3)cc2)cc1	0%	-1%	-19%	1%	-3%	6%
C/C=C(\C)C(=O)NCCN1C2=NC[C@@H](Cc3ccccc3)N2C[C@H]1Cc1ccc(O)cc1	-24%	-2%	-14%	-25%	-3%[11.6 µM]	71µM*
COc1cccc(-c2nc(SCc3ccc(C)cc3)n3[nH]c(=O)cc3n2)c1	-16%	-5%	-8%	?	.	89µM*
CC(C)(O)c1ccc2c(c1)CCC1C(C)(C(=O)O)CCCC21C (configuration not stated)	-39%	-16%	?	40µM*	-11%	?
CCCCC(CC)CN=C(N)NC(N)=NCCCCCCN=C(N)NC(N)=NCC(CC)CCCC (configuration not stated)	?	50µM*	89µM*	.	89µM*	?
O=C(CSc1nc(=O)[nH]c2c1CCC2)NCc1ccc(Cl)cc1	0%[60.1 µM]	1%	-21%	0%	.	5%
CN(C)c1ccc(/C=C2\C(=N)N3N=C(CC(=O)N4CCCCC4)SC3=NC2=O)cc1	?	-1%	?	?	?	50µM*
O=C(O)CCc1ccc(-c2ccccc2)n1Cc1ccco1	?	0%	16µM*	-2%	?	?
Cc1cc(C)n2nc(C(=O)N/N=C/c3ccccc3Cl)nc2n1	-2%	-1%	0%	22%	3%	43%
Nc1ccc2cccc(O)c2c1	79µM*	-11%	22µM*	.	-27%	13µM*
CC(C)CN1C(=O)c2ccc(C(=O)Nc3ccc(O)cc3C(=O)O)cc2C1=O	-6%	-7%	-8%	16%	-22%	112%
O=C(O)c1ccc(S(=O)(=O)N(CCc2ccccc2)Cc2ccc(Cl)cc2)cc1	-12%	-15%	0%	50µM*	-5%	1%
SMILES	POLK inh	FEN1 inh	POLH inh	Pol beta inh	WRN helicase inh	Pol iota inh
CN(C)C(CNS(=O)(=O)c1cc([N+](=O)[O-])ccc1Cl)c1ccco1 (configuration not stated)	-31%	-15%	50µM*	.	-4%[11.6 µM]	?
O=C1CCNc2cc3ccccc3cc21	-17%	-14%	?	25µM*	?	-14%
CC(=O)NCCCC[C@H](NC(=O)OC(C)(C)C)C(=O)Nc1ccc2c(C(F)(F)F)cc(=O)oc2c1	11%[60.1 µM]	.	.	.	.	.
Cn1nnc2c(NCc3ccco3)ncnc21	7%	-5%	.	.	.	3%
CC(Nc1oc(-c2ccc(COc3ccccc3)o2)nc1C#N)c1ccccc1 (configuration not stated)	-27%	1%	-5%	?	.	52%
NC(=O)c1ccsc1NC(=O)COC(=O)c1ccc([N+](=O)[O-])o1	-30%	-2%	-18%	.	-8%	-24%
COC(=O)C(C)Oc1ccc2c(c1)O/C(=C\c1ccco1)C2=O (configuration not stated)	?	-8%	45µM*	?	-18%	45µM*
Cc1ccc2cccc(O)c2n1	-7%	13%	.	.	.	25%
O=c1[nH]c(/C=C/c2ccccc2Cl)c([N+](=O)[O-])c(=O)[nH]1	-27%	13%	28µM*	-8%	-35%	?
COC(=O)c1ccccc1-c1ccc(C(c2c(C)[nH][nH]c2=O)c2c(C)[nH][nH]c2=O)o1	-7%	-3%	?	9%	-17%	7.9µM*
COc1ccc(NC(=O)CSc2nc(-c3ccco3)nc3cc(=O)[nH]n23)cc1Cl	-37%	-18%	?	-34%	-8%[11.6 µM]	79µM*
Cc1cc(N2CCOCC2)ccc1/C=C1\NC(=O)N(CC(=O)Nc2ccc(F)cc2)C1=O	-9%[60.1 µM]	-18%	7%	32%	-2%	?
O=C(Nc1ccc2c(c1)OCO2)c1cc2nc(C3CC3)cc(C(F)(F)F)n2n1	-18%	8%	?	40µM*	-10%[57.1 µM]	?
O=C1C(c2[nH]c3ccc(S(=O)(=O)O)cc3c2O)=Nc2ccc(S(=O)(=O)O)cc21	?	?	.	.	.	25µM*
CCn1nc(CC(=O)Nc2ccc(-n3cnnn3)c(OC)c2)c2ccccc2c1=O	-21%	-1%	?	32µM*	-12%	1%
Cn1c(SCC(=O)c2ccc(O)c(O)c2)nnc1-c1ccccc1	-37%	-7%	-26%	5%	-8%[11.6 µM]	?
O=C(CSc1nc2c(cnn2-c2ccc(F)cc2)c(=O)[nH]1)Nc1ccccc1C(F)(F)F	-12%	-14%	-9%	7.9µM*	.	?
O=C(COC(=O)c1cc(-c2ccccc2Cl)nc2ccccc12)Nc1ncc(C(F)(F)F)cc1Cl	?	-10%	?	32µM*	-8%	?
COc1ccc(NC(=O)Cc2ccc(Cl)c(Cl)c2)cn1	-13%	18%	-4%	8%	5%	-10%

Bioassay records: PubChem BioAssay, National Center for Advancing Translational Sciences (NCATS)
